A selection: hits, their analogues and other compounds. The true share with any hit is near 6.4%.
Luc counter – Kinase-Glo luciferase inhibition (counter-screen); 200,000 compounds, 0.28% hits; Q27757; Potency, µM (series often up to 38.3 µM), inactives show at the highest dose activity change, negative = inhibition, most hits filed as inhibitors; Kinase-Glo luciferase, ATP luminescence, 8 min; further: nearly all actives have a fitted effect of over 60% in size
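Inhibition of Kinase-Glo luciferase light generation was assessed at 10 uM ATP in pH 7.2 imidazole buffer, with luminescence measured after eight minutes at ambient temperature.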
RORg inh – inhibitors of mouse ROR gamma transcriptional activity | Drosophila S2 Gal4-RORgamma UAS-luciferase reporter, 20 h | Potency, µM (doses to about 53.6 µM), without a hit: top-dose activity change, negative = inhibition, usual class: inhibitors | 310,000 compounds, 5.4% hits | AID 2551; further: nearly all actives have a fitted effect of over 60% in size
Target sequence (P51450 whole entry, looked up, the tested form may be a part): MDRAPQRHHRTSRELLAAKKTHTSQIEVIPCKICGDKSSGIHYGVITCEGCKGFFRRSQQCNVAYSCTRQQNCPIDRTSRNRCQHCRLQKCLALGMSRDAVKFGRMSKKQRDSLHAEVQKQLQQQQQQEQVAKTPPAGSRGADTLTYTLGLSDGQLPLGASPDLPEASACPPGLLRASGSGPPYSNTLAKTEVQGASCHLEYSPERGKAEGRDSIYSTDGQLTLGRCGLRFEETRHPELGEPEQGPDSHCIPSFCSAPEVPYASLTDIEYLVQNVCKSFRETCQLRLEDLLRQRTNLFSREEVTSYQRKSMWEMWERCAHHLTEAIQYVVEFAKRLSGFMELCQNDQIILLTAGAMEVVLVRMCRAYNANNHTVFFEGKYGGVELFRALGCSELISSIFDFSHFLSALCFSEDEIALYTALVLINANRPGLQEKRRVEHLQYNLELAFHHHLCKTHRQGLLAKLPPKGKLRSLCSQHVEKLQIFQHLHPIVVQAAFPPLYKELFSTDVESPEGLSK
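Using a luciferase readout, inhibitors were identified by reduced reporter activity in Drosophila cells coexpressing a copper-inducible Gal4–ROR gamma fusion and UAS-driven Photinus luciferase, incubated 20 hr after 700 uM copper sulfate.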
Gal4-VP16 FLuc – counter-screen for ROR gamma inhibitors: Gal4-VP16 reporter | 310,000 compounds, 3.5% hits | Potency, µM (top dose mostly 53.6 µM), for inactives: at the top dose activity, negative = inhibition, hits mostly inhibitors | Drosophila S2 Gal4-VP16 UAS-luciferase, luminescence, 20 h | AID 2546;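 further: Gal4-VP16 expression switched on by copper sulfate through the metallothionein promoter; nearly all actives have a fitted effect of over 50% in size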
Starred values were filed as active, the others as inactive; ? = inconclusive; · = not tested or not shown; [ ] = another dose, or the depositor's remark. The call rests on the fitted dose curve; in most records, active means well fitted curve in the direction sought with a large enough effect; inconclusive means small, poorly fitted or top-dose-only effect, or another doubt; inactive means no such curve, though single readings can be large; an effect the other way counts as inactive or inconclusive. On the % scale 0 is the no-effect control and ±100 the full control effect; potency means the concentration at half of the fitted maximal effect.

SMILES	Luc counter	RORg inh	Gal4-VP16 FLuc
Cc1ccc2c(c1)C(=O)C1(O)CCN(c3ccccc3)C1=N2 (centres undefined)	-1%[39.9 µM]	29%	3%
CCOC(=O)COc1ccc(S(=O)(=O)NCc2cccnc2)cc1	5%	-14%	1%
CCN(CC)CCNC(=S)Nc1ccc(Cl)cc1	3%	-29%	-2%
Cc1noc(C)c1C(=O)N1CCC[C@@]2(CCN(c3ccccn3)C2)C1	-3%	-18%	-4%
CCN1CCN(C(=O)C2CCC(=O)N(CCCN3CCCC3=O)C2)CC1 (centres undefined)	·	-17%	-4%
O=C(N/N=C/c1ccc(N2CCOCC2)o1)c1ccccc1[N+](=O)[O-]	0%	13µM*	?
O=C(Nc1nnc(-c2ccc3c(c2)OCCO3)o1)c1ccc(Cc2ccccc2)cc1	0%	5.6µM*	7.1µM*
CC(=O)N1C2(C=CC1(C)C(=O)NCc1ccccn1)CCCCC2 (centres undefined)	-5%	11µM*	?
CCOC(=O)c1ccc2c(c1)nc(SC/C(O)=C(\C#N)c1nc3ccccc3[nH]1)n2CC	2%	5µM*	-2%
N#C/C(=C\Nc1ccc2c(c1)OCCO2)c1nc2ccccc2[nH]1	1%	3.2µM*	5µM*
COC(=O)N[C@@H](c1cccc(C)c1)C(C(C)=O)C(=O)OC (some centres undefined)	0%	8%	-5%
CN1CC(=O)N(C)c2ncn(Cc3ccccc3)c2C1=O	7%	4.5µM*	-8%[0.365 µM]
C/C(=N\NC(=O)CCCCCNC(=O)c1ccccc1)c1ccccc1O	-5%	5µM*	10µM*
Cc1n[nH]c(C)c1CS(=O)(=O)c1ccccc1	1%	2%	-2%
COC(=O)CSCC(=O)Nc1nnc(-c2ccccc2C)s1	3%	?	?
CNC(=S)Nc1cccc(Cl)c1C	2%	13µM*	?
c1ccc(-c2nnc(CN3CCCc4ccccc43)o2)cc1	0%	-32%	?
COCCNC(=O)C(c1ccc(C)cc1)N(C(=O)C(=O)NC1CCCC1)c1ccc2c(c1)OCCO2 (centres undefined)	-1%	-3%	-9%
CC1CCCN(CCCN2C(=O)C3C(C(=O)Nc4ccc(Cl)cc4)C4C=CC3(O4)C2C(=O)NC2CCCCC2)C1 (centres undefined)	·	-14%	9%
Cc1ccc2c(c1)c1c(n2CC(O)Cn2c(C)nc3ccccc32)CCCC1 (centres undefined)	-5%	1.6µM*	-24%
C/C(=N\NC(=O)c1sccc1C)c1cccnc1	·	-32%	-7%
CCCCNC(=S)NNC(=O)c1cc(-c2cccnc2)nc2ccccc12	·	?	-19%
NNC(=O)COc1cccc(C(F)(F)F)c1	5%	8.9µM*	-1%
CCOC(=O)c1cc2c(nc1N)CC(C)(C)OC2	1%	?	23%
Cc1ccc(NC(=S)NC(=O)CC2CC(C)(C)OC2=O)cc1 (centres undefined)	4%	?	-6%
SMILES	Luc counter	RORg inh	Gal4-VP16 FLuc
C/C(CC(=O)Nc1cc(C)ccn1)=N\NC(=O)c1ccc(C(C)(C)C)cc1	·	11µM*	-16%
O=[N+]([O-])c1ccc(Nc2c3ccccc3nc3ccccc23)cc1	-2%	22µM*	-6%
COc1ccc(Br)c(C(=O)Nc2nc3ccccc3[nH]2)c1	·	-44%	5%
CC1CCN(c2c([N+](=O)[O-])c(=O)oc3ccccc23)CC1	-5%	-4%	3%
CCOc1cc(/C=C2\CCC/C(=C\c3cc(Cl)c(O)c(OCC)c3)C2=O)cc(Cl)c1O	-4%	?	11µM*
O=C(Nc1nnc(SCC(=O)N2CCCCC2)s1)c1c(F)cccc1F	·	13%	2%
C=C1CC/C=C(\C)CC[C@@H]2[C@@H]1CC2(C)C	4%	14%	-1%
O=C1[C@H]2[C@@H](C(=O)N1c1cccc3ccccc13)C1(C(=O)c3ccccc3C1=O)N1CCC[C@@H]21	10%	-80%	20µM*
CC(Oc1ccc(C#N)cc1)C(=O)c1ccc(F)c(F)c1 (centres undefined)	0%	0%	0%
CCNc1nc(ON=C(C)C)nc(N(C)C)n1	0%	14µM*	0%
O=C(COc1ccc2c(c1)oc(=O)c1ccccc12)NCCCN1CCOCC1	·	-2%	-5%
COc1ccc2[nH]c(=O)c(CN(CC3CCCO3)S(=O)(=O)c3ccccc3F)cc2c1 (centres undefined)	·	21%	8%
Cc1ccc(/C=N/NC(=O)C(C)Oc2ccccc2[N+](=O)[O-])s1 (centres undefined)	-1%	?	?
CC(=O)c1ccc(-c2nnc(CCC(=O)N(C)Cc3cccc4cnccc34)o2)s1	·	1%	-2%
O=C(Nc1ccc(S(=O)(=O)Nc2ncccn2)cc1)c1ccc(Cl)c([N+](=O)[O-])c1	·	-2%	-2%
Cc1cc(C)nc(NN2C(=O)/C(=C/c3ccccc3)SC2=S)n1	-3%	13µM*	-12%
Cn1c(=O)oc2cc(S(=O)(=O)CCC(=O)Nc3ccccc3)ccc21	·	-17%	-6%
COc1cc(OC)cc(C(=O)OCC(=O)NCCCc2ccccc2)c1	·	-2%	7%
O=C(NC(=S)Nc1nc2ccccc2s1)c1ccco1	-5%	0.89µM*	1.3µM*
COc1ccc(-c2cn(-c3ccc(Br)cc3)c3[n+]2CCS3)cc1	-3%	6%	?
CCOc1ccc(C(=O)CCC(=O)N(CC)CC(=O)NCc2ccc(Cl)cc2)cc1	·	17%	3%
O=C(COc1ccc(Cl)cc1Cl)NN1C(=O)C2C3C=CC(C3)C2C1=O (centres undefined)	·	32%	14%
Cc1ccc(C)c(NC(=S)NNC(=O)c2ccc(Br)o2)c1	-3%	?	-22%
Cc1onc(-c2ccccc2Cl)c1C(=O)N1CCN(C)CC1	·	-32%	0%
COC(=O)c1c(NC(=O)CCNCc2ccco2)sc2c1CCC2	·	-2%	11%
SMILES	Luc counter	RORg inh	Gal4-VP16 FLuc
COc1cccc(/C=N/NC(=O)CNC(=O)CCc2ccccc2)c1O	·	?	-8%
NC(=S)N=Nc1c(O)[nH]c2c(Br)cc(Br)cc12	-2%	3.5µM*	11µM*
CCc1ccc(C(=O)CN(C#N)c2nc(C)cc(C)n2)cc1	-2%	11µM*	-25%
CC(C)Cc1ccc(/C=C/C(=O)N2CCOCC2)cc1	0%	19%	?
COc1ccc(NC(=S)NCc2ccccn2)cc1OC	0%	?	?
O=C(CN1C(=O)NC2(CCOc3ccccc32)C1=O)NCC(F)(F)F (centres undefined)	·	-23%	9%
c1ccc(CNc2nc3ccccc3[nH]2)cc1	8%	?	-21%
O=C(Cc1ccccc1F)Nc1nc2ccccc2[nH]1	2%	10µM*	?
N=c1occ(C(=O)c2cc(F)ccc2O)cc1C(=O)NC1CCCCC1	5%	?	-9%
Cc1nc2ccccc2n1C1CC(=O)N(Cc2ccccc2)C1=O (centres undefined)	-3%	-29%	6.3µM*
Cc1ccc(CNC(=O)C2CCCN(S(=O)(=O)c3c(C)noc3/C=C/N(C)C)C2)cc1 (centres undefined)	·	33%	-1%
CC1CCCC(NC(=O)CN2C(=O)c3cccnc3Oc3ccc(Cl)cc32)C1C (centres undefined)	·	5%	4%
NNc1nnc(-c2ccccc2)c(-c2ccccc2)n1	1%	11µM*	?
O=c1c2cc(N3CCOCC3)ccc2[nH]c(=S)n1Cc1ccccn1	-2%	7.9µM*	?
Cc1ccc(S(=O)(=O)N(CC(=O)N2CCOCC2)c2ccc(C(C)C)cc2)cc1	·	-19%	-3%
O=C(O)COc1ccc2ccccc2c1	·	-3%	-5%

High-throughput results as filed in PubChem.
